The values below come from PubChem BioAssay (NCATS).

Structures are written as SMILES. Inconclusive results are not listed. Active and inactive are the calls of the source. Calls follow the shape of the dose curve; as a rule, active = well fitted inhibition curve with a large enough effect; inconclusive = small, poorly fitted or top-dose-only effect; inactive = flat fitted curve, though single readings scatter.

Assay [1] in a line: qHTS for identification of novel therapeutic agents for treatment of microphthalmiaassociated transcription factor (MiT) renal cell carcinoma (RCC) (AID 1963991). Conditions: CellTiter-Glo, 48 h, stronger effect = lower value. An outline of the steps: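 Three TFE3-fusion RCC cell lines (UOK109, UOK124, UOK145), 500 cells/well, were exposed to the 1912-compound MIPE 4.0 library for 48 hours at 37 C. Viability was read by CellTiter-Glo luminescence, normalised to DMSO (100%) and empty wells (0%), with 11-concentration curve fits.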

Assay [2] is described as follows: qHTS profiling for inhibitors of Plasmodium falciparum proliferation (AID 504749). Also: nearly all actives have a fitted effect of over 60% in size. Also: potency is read from the fitted curve at half-maximal effect.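 As to activity, negative = inhibition: 0% = DMSO vehicle and full inhibition = artemisinin control.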 As to conditions: P. falciparum in erythrocytes, SYBR Green DNA, 72 h. An outline of the steps:
(§1)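 P. falciparum-infected erythrocytes (0.3% parasitemia, 2.5% hematocrit final) were exposed to compounds for 72 h at 37 C in 5% CO2, then lysed with SYBR Green buffer overnight at room temperature; parasite DNA fluorescence was normalized to artemisinin and DMSO controls.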
In general terms: In qHTS, concentration-response curves come from the screen itself.

The test system of another assay is 3D7. The description is as above. As to conditions: P. falciparum in erythrocytes, SYBR Green DNA, 72 h; series mostly up to 28.7 µM. An outline of the steps: as §1
A further assay relates to 7G8. The description is as above. Conditions: P. falciparum in erythrocytes, SYBR Green DNA, 72 h; series mostly up to 28.7 µM. In outline:
as §1

The next assay relates to AA1029. The description is as above. Conditions: P. falciparum in erythrocytes, SYBR Green DNA, 72 h; series mostly up to 28.7 µM. An outline of the steps: as §1
The subject of a further assay is AS120. Described as above. Conditions: P. falciparum in erythrocytes, SYBR Green DNA, 72 h; series mostly up to 28.7 µM. An outline of the steps:
as §1

A further assay relates to ATS189. The assay is described as above. Conditions: P. falciparum in erythrocytes, SYBR Green DNA, 72 h; series mostly up to 28.7 µM. In outline:
as §1

The next assay deals with ATS95. The description is as above. As to conditions: P. falciparum in erythrocytes, SYBR Green DNA, 72 h; series mostly up to 28.7 µM. In outline:
as §1

Another assay deals with C2A. Described as above. As to conditions: P. falciparum in erythrocytes, SYBR Green DNA, 72 h; series mostly up to 28.7 µM. An outline of the steps: as §1
A further assay relates to CP185. The description is as above. As to conditions: P. falciparum in erythrocytes, SYBR Green DNA, 72 h; series mostly up to 28.7 µM. In outline:
as §1

The test system of a further assay is CP191. The description is as above. As to conditions: P. falciparum in erythrocytes, SYBR Green DNA, 72 h; series mostly up to 28.7 µM. In outline:
as §1

The test system of a further assay is CP192. The assay is described as above. Conditions: P. falciparum in erythrocytes, SYBR Green DNA, 72 h; series mostly up to 28.7 µM. An outline of the steps:
as §1

The next assay concerns CP194. The assay is described as above. Conditions: P. falciparum in erythrocytes, SYBR Green DNA, 72 h; series mostly up to 28.7 µM. An outline of the steps:
as §1

The next assay has as its system CP201. Described as above. As to conditions: P. falciparum in erythrocytes, SYBR Green DNA, 72 h; series mostly up to 28.7 µM. In outline:
as §1

For a further assay, the system named is CP211. The assay is described as above. As to conditions: P. falciparum in erythrocytes, SYBR Green DNA, 72 h; series mostly up to 28.7 µM. An outline of the steps:
as §1

For another assay, the system named is CP215. The description is as above. As to conditions: P. falciparum in erythrocytes, SYBR Green DNA, 72 h; series mostly up to 28.7 µM. In outline:
as §1

For another assay, the system named is CP217. The description is as above. As to conditions: P. falciparum in erythrocytes, SYBR Green DNA, 72 h; series mostly up to 28.7 µM. In outline: as §1
For another assay, the system named is CP237. Described as above. Conditions: P. falciparum in erythrocytes, SYBR Green DNA, 72 h; series mostly up to 28.7 µM. An outline of the steps:
as §1

A further assay has as its system CP203. The assay is described as above. As to conditions: P. falciparum in erythrocytes, SYBR Green DNA, 72 h; series mostly up to 28.7 µM. An outline of the steps: as §1
[3] abbreviates: TFE3-RCC UOK109 viability, measured here: UOK109 Z-AUC.
Where [4] appears, read: TFE3-RCC viability, measured here: UOK124 Z-AUC.
The mark [5] stands for this setting: TFE3-RCC viability, measured here: UOK145 Z-AUC.
[6] abbreviates: at 28.7 µM (top of the series), parasite line A.
[7] abbreviates: at 28.7 µM (top of the series), parasite line B.
Where [8] appears, read: at 12.8 µM (top of the series), parasite line A.
The mark [9] stands for this setting: at 12.8 µM (top of the series), parasite line B.

`CC1=NN(c2ccccc2)C(=O)C1`: the z-score in assay [1] (setting [3]) is -4.96; in assay [1] (setting [4]), 0.556; in [1] (setting [5]) it was -3.3. Besides, the activity, negative = inhibition in [2] (setting [6]) is 3.27% (inactive); in [2] (setting [7]), -12.4% (inactive). In addition, the Potency result with 3D7, in the assay on 7G8, with AA1029, with AS120, in the assay on ATS189 and with ATS95 was “inactive” throughout. Further, the Potency entry with C2A, in the assay with CP185, in the assay on CP191, in the assay on CP192, in the assay with CP194 and in the assay on CP201 was “inactive” in each case. The Potency result in the assay with CP211, with CP215, with CP217 and in the assay with CP237 was “inactive” in each case.

With `Cc1cccc(Nc2ccncc2S(=O)(=O)NC(=O)NC(C)C)c1`, the values for the z-score in assay [1] (setting [3]), in [1] (setting [4]) and in assay [1] (setting [5]) were 0.581, 0.17 and 0.58, respectively. Also, the activity, negative = inhibition in assay [2] (setting [8]) is -0.953% (inactive); in [2] (setting [9]) it was 11.1% (inactive). Further, the Potency result with 3D7, in the assay with 7G8, with AA1029, with AS120, with ATS189 and in the assay on ATS95 was “inactive” each time. Also, the Potency entry in the assay with C2A, in the assay on CP185, in the assay on CP191, in the assay on CP192, with CP194 and in the assay with CP201 was “inactive” throughout. The Potency entry in the assay with CP211, in the assay with CP215, in the assay on CP217 and in the assay with CP237 was “inactive” throughout.

In the case of `C#CCN[C@@H]1CCc2ccccc21`, the z-score stood at 0.682 in assay [1] (setting [3]), 0.222 in [1] (setting [4]) and 0.635 in assay [1] (setting [5]). The results for the activity, negative = inhibition in assay [2] (setting [6]) and in assay [2] (setting [7]) were 16.7% (inactive) and 9.12% (inactive), respectively. The Potency result in the assay with 3D7, in the assay with 7G8, with AA1029, in the assay on AS120, with ATS189 and in the assay on ATS95 was “inactive” throughout. In addition, the Potency result in the assay on C2A, in the assay with CP185, in the assay with CP191, with CP192, in the assay with CP194 and in the assay with CP201 was “inactive” throughout. Also, the Potency result in the assay with CP203, with CP211, in the assay with CP215, in the assay with CP217 and in the assay with CP237 was “inactive” throughout.

`CCN1CCCC1CNC(=O)c1cc(S(N)(=O)=O)ccc1OC` (centres undefined): the z-score in assay [1] (setting [3]) came out at 0.447; in assay [1] (setting [4]) it was 0.683; in assay [1] (setting [5]), 0.799.

For `CC1=CC(=O)c2ccccc2C1=O`, the activity, negative = inhibition in assay [2] (setting [6]) is -6.5% (inactive); in assay [2] (setting [7]), -23% (inactive). For the same molecule, the Potency was 7.08 µM (active) in the assay with 3D7 and 10 µM (active) with 7G8. Further, the Potency entry in the assay with AA1029, in the assay on AS120, with ATS189, in the assay on ATS95, in the assay with CP185 and in the assay on CP191 was “inactive” throughout. The Potency result with CP192, with CP194, with CP201, in the assay with CP211, in the assay with CP215 and in the assay on CP217 was “inactive” in each case.

In the case of `Nc1[nH]c(=O)ncc1F`, the z-score in [1] (setting [3]) came to 0.532; in assay [1] (setting [4]), 0.978; in assay [1] (setting [5]), 0.221. For the same molecule, the activity, negative = inhibition is 6.35% (inactive) in [2] (setting [8]) and 1.39% (inactive) in [2] (setting [9]). In addition, the Potency result with 3D7, in the assay on 7G8, with AA1029, in the assay on AS120, with ATS189 and with ATS95 was “inactive” each time. The Potency entry in the assay with CP185, in the assay with CP191, in the assay on CP192, in the assay on CP194, with CP201 and in the assay with CP203 was “inactive” each time. Moreover, the Potency entry in the assay with CP211, in the assay on CP215, in the assay on CP217 and with CP237 was “inactive” in each case.
